Only some compounds are listed: those with a hit (about 21% of all), similar ones and a draw of the others.
Pf growth 48h – inhibits P. falciparum growth in the first generation, 48 h; P. falciparum luciferase growth in erythrocytes, 48 h; Potency, µM (top dose mostly 28.7 µM), without a hit: top-dose activity change, negative = inhibition, actives largely listed as inhibitors; actives 5.9% (n = 310,000); AID 504832; note: potency is the fitted concentration of half-maximal effect; % is set by controls: 0 for no effect and ±100 for the full control effect
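Luminescence readout; reporter = integrated firefly luciferase in P. falciparum. RBC culture at 2% hematocrit, 0.1% parasitemia final, 37 C/5% CO2; decreased signal taken as growth inhibition.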
Shiga toxin inh – Shiga toxin inhibition; Vero cells, Shiga toxin protein synthesis inhibition reporter; inhibition, % at 38.7 µM; actives 9.2% (n = 290,000); AID 2315; in the data active = inhibition mostly above about 28%, no sharp cut-off; inactive = mostly below about 43%; note: 0% is about no effect
Pf growth 96h – P. falciparum growth inhibition at 96 hour, primary screen for plastid delayed-death inhibitors; P. falciparum luciferase reporter growth, 96 h; Potency, µM (doses to about 28.7 µM), for inactives: top-dose activity change, negative = inhibition, actives largely listed as inhibitors; actives 6.9% (n = 320,000); note: potency is the fitted concentration of half-maximal effect; % is set by controls: 0 for no effect and ±100 for the full control effect
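Parasite growth measured via integrated firefly luciferase reporter in P. falciparum. Infected erythrocytes at 2% hematocrit, 0.05% parasitemia final were treated 96 hours at 37 C under 5% CO2, and luminescence was read.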
HCV inhibitor – inhibitors of hepatitis C virus infection; Huh7.5.1 HCVcc-Cre infection, luciferase reporter, 44 h; Potency, µM (doses to about 41.8 µM), for the others: at the highest dose activity change, negative = inhibition, most hits filed as inhibitors; actives 3.4% (n = 340,000); note: potency is the fitted concentration of half-maximal effect; % is set by controls: 0 for no effect and ±100 for the full control effect
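A cell-based infection assay in which seeded cells (1,000 per well) receive test compound after 4 h, are inoculated with HCVcc-Cre at approximately 0.5 moi, and are incubated 44 h before luminescence detection.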
Cycloheximide cs – counter-screen for Shiga toxin inhibitors: cycloheximide protein synthesis inhibition | cell reporter, cycloheximide protein synthesis inhibition counterscreen | max response, % | actives 12% (n = 300,000) | AID 2314; in the data active = max response mostly above about 13%, no sharp cut-off; inactive = mostly below about 14%; note: read at 38.3 µM for the half of the compounds with a filed dose; 0% is about no effect
AMA1 RON2 block – AMA1-RON2 (P. falciparum) interaction inhibition; AlphaScreen AMA1-biotinylated RON2 peptide binding; Potency, µM (series often up to 58.2 µM), for inactives: at the top dose activity change, negative = inhibition, hits mostly inhibitors; actives 0.2% (n = 360,000); AID 720542;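 note: potency is the fitted concentration of half-maximal effect; 0% = vehicle wells and -100% = peptide control; nearly all actives have a fitted effect of over 45% in size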
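AMA1 (3D7) with his tag at 25 nM final met compounds first, then biotinylated RON2 peptide at 25 nM; detection used donor plus acceptor beads, 10 µg/mL apiece, read by AlphaScreen after 30 min at room temperature.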
An asterisk follows results filed as active; u = inconclusive; x = no result given; [ ] = remark or other dose. Unless noted, calls come from the whole dose curve; as a rule, active = well fitted curve in the direction sought with a large enough effect; inconclusive = small, poorly fitted or top-dose-only effect, or another doubt; inactive = no such curve, though single readings can be large; an effect the other way counts as inactive or inconclusive.

SMILES	Pf growth 48h	Shiga toxin inh	Pf growth 96h	HCV inhibitor	Cycloheximide cs	AMA1 RON2 block
O=S1(=O)CC(N2CCN(CCO)CC2)CN1Cc1ccccc1 (configuration not stated)	x	x	x	x	x	6.0%
Cc1sc2nc(SCC(=O)NCCO)n(C)c(=O)c2c1C	6.6%	18.1	9.28µM*	-2.1%	-2.6	-1.5%
COc1cc(-c2cc(C(=O)N(C)Cc3ccccc3)c3ccccc3n2)cc(OC)c1OC	13.1µM*	6.6	u	u	-1.0	8.4%
CCC(=O)Nc1nc2ccc(NC(=O)c3cc(OC)c(OC)c(OC)c3)cc2s1	u	19.1	23.2%	u	8.1	-18.6%
O=C(COC(=O)COc1ccc(Cl)cc1)NC1CCCC1	5.0%	x	9.7%	1.3%	x	11.5%
CCn1c2ccccc2c2cc(CN3CCN(Cc4cc(OC)ccc4O)CC3)ccc21	1.17µM*	24.8	52.7%	u	8.3	12.6µM*
CCN(CC)CCOC(=O)c1ccc(N/C=C(/C#N)c2nc(-c3ccc4c(c3)OCO4)cs2)cc1	1.04µM*	24.7	1.31µM*	10µM*	30.8*	u
CN(CCc1ccccc1)C(=O)c1cccc(NC(=O)Cc2cccc(NC(=O)C3CCN(C(=O)c4ccccc4)CC3)c2)c1	x	x	x	-17.6%[8.37 µM]	x	0.0%
Cc1cc(=O)oc2c3c(cc(OCC(=O)N[C@@H](C)C(=O)O)c12)OC(C)(C)CC3	-17.5%	-4.4	11.7%	13.3%	-1.5	0.0%
Cc1cc(NS(=O)(=O)c2ccc(NC(=O)c3ccc(Cl)nc3)cc2)nc(C)n1	x	x	x	x	x	6.5%
CCCC(=O)NC(=S)Nc1cccc(NC(=O)c2ccc(Cl)cc2Cl)c1	18.8%	10.3	117.1%	u	1.4	-7.1%
O=C(Nc1ccc(F)cc1)C(CCc1ccccc1)N1CCN(c2ccncc2)CC1 (configuration not stated)	x	x	x	x	x	-0.6%
COc1ccc(C2/C(=C(/O)c3ccccc3)C(=O)C(=O)N2C)cc1OC (configuration not stated)	17.4%	26.7*	u	4.4%	14.1*	2.3%
Cc1nnc(SCC(=O)Nc2ncc(Cc3ccc(F)cc3)s2)n1N	36.0%	9.1	17.4%	5.5%	1.7	-5.5%
COc1cc(/C=C(\C#N)c2ccccn2)ccc1OCC(=O)Nc1c(Cl)cccc1Cl	-26.4%	8.9	-12.6%	u	-0.9	-0.4%
CCCCCCOc1ccc(/C(C)=N/NC2=NCCN2)cc1	u	-8.6	-7.7%	11.2µM*	1.6	-21.0%
O=C(OCC(=O)N(CCc1ccccc1)Cc1ccccc1)c1cccc(S(=O)(=O)N2CCOCC2)c1	x	x	x	-20.3%	x	0.0%
N#CC(c1ccc(Cl)cc1)c1c(Cl)cc(-n2ncc(=O)[nH]c2=O)cc1Cl (configuration not stated)	u	x	-6.1%	x	x	x
Cc1ccc(C(=O)/C=C/c2ccccc2[N+](=O)[O-])cc1	u	39.3	68.4%	u	27.8*	-23.0%
O=C(Cn1cnc2ccccc2c1=O)Nc1ccc2c(c1)CCC2	8.7%	-24.3	u	4.7%	5.5	-9.0%
CCN(CC)CCCNC(=O)c1ccc(S(=O)(=O)Nc2ccc(C)c(C)c2)cc1	u	x	u	u	x	5.5%
CCOc1ccc(OCc2ccc(C(=O)NN)o2)cc1	71.6%	53.7*	181.9%	11.0%	30.3*	15.0%
COc1ccc(C(C)NS(=O)(=O)Cc2ccccc2)cc1 (configuration not stated)	9.0%	49.9	u	u	15.7	10.5%
CN(C(=O)c1cccnc1)c1nnc(-c2cccnc2)s1	5.3%	16.1	u	-1.0%	7.0	-6.0%
Cc1ccccc1NC(=O)C1Cc2ccccc2C(=O)O1 (configuration not stated)	0.0%	17.3	56.9%	1.1%	14.3*	-2.2%
Cc1ccc(N2CCN(/N=C/c3sccc3C)CC2)cc1	23.3%	10.0	39.9%	13.8%	12.1*	-21.3%
COc1ccccc1N=NNc1ccc(S(=O)(=O)NC(C)=O)cc1	x	x	x	x	x	-20.5%
COC(=O)C(NC(=O)COc1ccccc1)(Nc1nc2c(s1)CCCC2)C(F)(F)F (configuration not stated)	u	11.6	10.4µM*	1.1%	11.9	3.5%

Screens from PubChem BioAssay.
